The campaign covered roughly 5,500 compounds. About 2,000 (36%) were called active. Roughly 18% stayed inconclusive and do not appear here. Cut-off read from the data, not from the text of the source: active = normalized growth mostly below about 0.91 (no sharp cut-off); inconclusive = no clear call, values can overlap the other calls; inactive = mostly above about 0.92. The list shows a part of the results.
Experiment: chemical genetic growth profiling, strain panel (AID 1159580);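 note: tested at 20 µM; growth read once vehicle control cultures reached saturation at 30 °C; 1 = growth at the plate median or of vehicle wells; lower values mean less growth of the strain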
Conditions: growth OD
[1] = S. cerevisiae deletion strains, locus YAL040C, strain CLN3, active compounds read low
[2] = S. cerevisiae deletion strains, locus YDR363W, strain ESC2, active compounds read low
[3] = S. cerevisiae deletion strains, locus YER002W, strain NOP16, active compounds read low
[4] = S. cerevisiae deletion strains, locus YJR075W, strain HOC1, active compounds read low
[5] = S. cerevisiae deletion strains, locus YNL175C, strain NOP13, active compounds read low
[6] = S. cerevisiae deletion strains, locus YNL197C, strain WHI3, active compounds read low
[7] = S. cerevisiae deletion strains, locus YNL224C, strain SQS1, active compounds read low
[8] = S. cerevisiae deletion strains, locus YOR083W, strain WHI5 (second series), active compounds read low
[9] = S. cerevisiae deletion strains, locus YPL055C, strain LGE1, active compounds read low
[10] = S. cerevisiae deletion strains, locus YMR263W, strain SAP30, active compounds read low
[11] = S. cerevisiae deletion strains, locus YNL153C, strain GIM3, active compounds read low
[12] = S. cerevisiae deletion strains, locus YNL322C, strain KRE1, active compounds read low
[13] = S. cerevisiae deletion strains, locus YPL241C, strain CIN2, active compounds read low
[14] = S. cerevisiae deletion strains, locus YDL101C, strain DUN1, active compounds read low
[15] = S. cerevisiae deletion strains, locus YHR030C, strain SLT2, active compounds read low

Measured: normalized growth

CC(=O)C(C)=O
inactive: [1] 1.01 | S. cerevisiae deletion strains, locus YCL061C, strain MRC1 (second series), active compounds read low 1.01 | [2] 1.03 | [3] 1 | [4] 1.02 | [5] 0.994 | [6] 1.03 | [7] 0.99 | [8] 1.02 | [9] 1.07

[N-]=[N+]=Nc1ccc(C(=O)CSC[C@H](NC(=O)CC[C@H](N)C(=O)O)C(=O)NCC(=O)O)cc1
inactive: [1] 1.02 | [2] 0.999 | [3] 0.989 | S. cerevisiae deletion strains, locus YGR229C, strain SMI1, active compounds read low 1 | [10] 0.997 | [11] 0.99 | [5] 1.01 | [6] 1.01 | [7] 1.01 | [12] 1.01 | [8] 1.01 | [13] 0.996

CSc1ccc(C(=O)O)s1
inactive: S. cerevisiae deletion strains, locus YAL013W, strain DEP1, active compounds read low 0.969 | S. cerevisiae deletion strains, locus YBR229C, strain ROT2, active compounds read low 0.931 | S. cerevisiae deletion strains, locus YCL061C, strain MRC1, active compounds read low 0.938 | [14] 0.939 | S. cerevisiae deletion strains, locus YDR150W, strain NUM1, active compounds read low 0.945 | S. cerevisiae deletion strains, locus YEL061C, strain CIN8, active compounds read low 1.03 | [15] 1.16 | S. cerevisiae deletion strains, locus YJR043C, strain POL32, active compounds read low 0.961 | S. cerevisiae deletion strains, locus YKL190W, strain CNB1, active compounds read low 1.01 | S. cerevisiae deletion strains, locus YLR039C, strain RIC1, active compounds read low 1.04 | S. cerevisiae deletion strains, locus YLR058C, strain SHM2 (second series), active compounds read low 0.945 | S. cerevisiae deletion strains, locus YLR085C, strain ARP6, active compounds read low 1.1 | S. cerevisiae deletion strains, locus YLR262C, strain YPT6, active compounds read low 1.01 | S. cerevisiae deletion strains, locus YML094W, strain GIM5, active compounds read low 1.04 | S. cerevisiae deletion strains, locus YMR219W, strain ESC1, active compounds read low 0.957 | [10] 0.955 | S. cerevisiae deletion strains, locus YMR307W, strain GAS1, active compounds read low 1.05 | S. cerevisiae deletion strains, locus YNL128W, strain TEP1, active compounds read low 1.01 | [11] 0.932 | S. cerevisiae deletion strains, locus YNL298W, strain CLA4 (second series), active compounds read low 1.07 | [12] 0.944 | S. cerevisiae deletion strains, locus YNR030W, strain Alg12, active compounds read low 1.03 | [9] 0.883 | [13] 0.906 | S. cerevisiae deletion strains, locus YPR135W, strain CTF4, active compounds read low 1.11 | S. cerevisiae strains, strain wild type, active compounds read low 1.01
active: S. cerevisiae deletion strains, locus YGR078C, strain PAC10, active compounds read low 0.926 | S. cerevisiae deletion strains, locus YHR087W, strain rtc3, active compounds read low 0.862 | [4] 0.874

N#Cc1c(Br)cnn1Cc1cc(C(F)(F)F)cc(C(F)(F)F)c1
active: S. cerevisiae deletion strains, locus YLR113W, strain HOG1, active compounds read low 0.761
inactive: S. cerevisiae deletion strains, locus YAR019C, strain CDC15, active compounds read low 0.997 | S. cerevisiae deletion strains, locus YBL105C, strain PKC1, active compounds read low 1 | S. cerevisiae deletion strains, locus YBR135W, strain CKS1, active compounds read low 1.01 | S. cerevisiae deletion strains, locus YBR136W, strain MEC1, active compounds read low 0.995 | S. cerevisiae deletion strains, locus YBR160W, strain CDC28, active compounds read low 0.999 | S. cerevisiae deletion strains, locus YDL017W, strain CDC7, active compounds read low 0.995 | S. cerevisiae deletion strains, locus YDL028C, strain MPS1, active compounds read low 1 | [14] 0.988 | S. cerevisiae deletion strains, locus YDL108W, strain KIN28, active compounds read low 0.997 | S. cerevisiae deletion strains, locus YDL132W, strain cdc53, active compounds read low 0.999 | S. cerevisiae deletion strains, locus YDL214C, strain PRR2, active compounds read low 0.863 | S. cerevisiae deletion strains, locus YDR052C, strain DBF4, active compounds read low 0.993 | S. cerevisiae deletion strains, locus YDR054C, strain cdc34, active compounds read low 0.989 | S. cerevisiae deletion strains, locus YDR226W, strain ADK1, active compounds read low 1 | S. cerevisiae deletion strains, locus YDR477W, strain SNF1, active compounds read low 0.939 | S. cerevisiae deletion strains, locus YER123W, strain YCK3, active compounds read low 0.842 | S. cerevisiae deletion strains, locus YER133W, strain GLC7, active compounds read low 0.919 | S. cerevisiae deletion strains, locus YFL009W, strain cdc4, active compounds read low 0.993 | S. cerevisiae deletion strains, locus YFL029C, strain CAK1, active compounds read low 0.998 | S. cerevisiae deletion strains, locus YFR003C, strain YPI1, active compounds read low 1 | S. cerevisiae deletion strains, locus YFR019W, strain FAB1, active compounds read low 0.936 | S. cerevisiae deletion strains, locus YFR028C, strain CDC14, active compounds read low 1 | S. cerevisiae deletion strains, locus YGR040W, strain KSS1, active compounds read low 0.925 | S. cerevisiae deletion strains, locus YGR052W, strain FMP48, active compounds read low 0.946 | S. cerevisiae deletion strains, locus YGR092W, strain DBF2, active compounds read low 0.919 | [15] 0.933 | S. cerevisiae deletion strains, locus YHR079C, strain IRE1, active compounds read low 0.93 | S. cerevisiae deletion strains, locus YHR082C, strain KSP1, active compounds read low 0.907 | S. cerevisiae deletion strains, locus YHR205W, strain SCH9, active compounds read low 0.817 | S. cerevisiae deletion strains, locus YIL147C, strain SLN1, active compounds read low 0.99 | S. cerevisiae deletion strains, locus YJL095W, strain BCK1, active compounds read low 0.941 | S. cerevisiae deletion strains, locus YJL128C, strain PBS2, active compounds read low 0.887 | S. cerevisiae deletion strains, locus YJL157C, strain FAR1, active compounds read low 0.909 | S. cerevisiae deletion strains, locus YJR016C, strain ILV3, active compounds read low 0.989 | S. cerevisiae deletion strains, locus YJR066W, strain TOR1 (second series), active compounds read low 0.919 | S. cerevisiae deletion strains, locus YJR066W, strain TOR1, active compounds read low 0.952 | S. cerevisiae deletion strains, locus YKL048C, strain ELM1, active compounds read low 0.957 | S. cerevisiae deletion strains, locus YKL067W, strain YNK1, active compounds read low 0.895 | S. cerevisiae deletion strains, locus YKL101W, strain HSL1, active compounds read low 0.878 | S. cerevisiae deletion strains, locus YKL193C, strain SDS22, active compounds read low 0.996 | S. cerevisiae deletion strains, locus YKL203C, strain TOR2, active compounds read low 1 | S. cerevisiae deletion strains, locus YLR133W, strain CKI1, active compounds read low 0.926 | S. cerevisiae deletion strains, locus YLR403W, strain SFP1, active compounds read low 0.933 | S. cerevisiae deletion strains, locus YML070W, strain DAK1, active compounds read low 0.884 | S. cerevisiae deletion strains, locus YMR001C, strain CDC5, active compounds read low 0.997 | S. cerevisiae deletion strains, locus YMR205C, strain PFK2 (second series), active compounds read low 0.907 | S. cerevisiae deletion strains, locus YMR277W, strain FCP1, active compounds read low 1 | S. cerevisiae deletion strains, locus YNL006W, strain LST8, active compounds read low 0.997 | S. cerevisiae deletion strains, locus YNL020C, strain ARK1, active compounds read low 0.888 | S. cerevisiae deletion strains, locus YNL161W, strain CBK1, active compounds read low 0.994 | S. cerevisiae deletion strains, locus YNL183C, strain NPR1, active compounds read low 0.931 | S. cerevisiae deletion strains, locus YNL207W, strain RIO2, active compounds read low 0.99 | S. cerevisiae deletion strains, locus YNL222W, strain SSU72, active compounds read low 0.996 | S. cerevisiae deletion strains, locus YNL307C, strain MCK1 (second series), active compounds read low 0.903 | S. cerevisiae deletion strains, locus YOL078W, strain AVO1, active compounds read low 0.999 | S. cerevisiae deletion strains, locus YOL136C, strain PFK27, active compounds read low 0.859 | S. cerevisiae deletion strains, locus YOR061W, strain CKA2, active compounds read low 0.867 | S. cerevisiae deletion strains, locus YOR119C, strain RIO1, active compounds read low 0.974 | S. cerevisiae deletion strains, locus YOR231W, strain MKK1, active compounds read low 0.903 | S. cerevisiae deletion strains, locus YOR329C, strain SCD5, active compounds read low 0.991 | S. cerevisiae deletion strains, locus YPL031C, strain PHO85, active compounds read low 0.922 | S. cerevisiae deletion strains, locus YPL153C, strain RAD53, active compounds read low 0.928 | S. cerevisiae deletion strains, locus YPL204W, strain HRR25, active compounds read low 0.943 | S. cerevisiae deletion strains, locus YPL209C, strain IPL1, active compounds read low 1 | S. cerevisiae deletion strains, locus YPL256C, strain CLN2, active compounds read low 0.876 | S. cerevisiae deletion strains, locus YPR025C, strain CCL1, active compounds read low 0.999 | S. cerevisiae deletion strains, locus YPR106W, strain ISR1, active compounds read low 0.983 | S. cerevisiae deletion strains, locus YPR111W, strain DBF20, active compounds read low 0.959 | S. cerevisiae deletion strains, strain NNK1, active compounds read low 0.956 | S. cerevisiae deletion strains, strain TSCII, active compounds read low 0.998

— PubChem BioAssay AID1159580 (chemical genetic matrix, 2015)
